Measured values as given in PubChem BioAssay (Tox21).
Results filed as inconclusive are left out. Calls of active or inactive are those of the source. Unless noted, calls follow the shape of the dose curve; as a rule, active = well fitted curve in the direction sought with a large enough effect in the repeat runs; inconclusive = weak or mixed curves; inactive = no such curve, though single readings can be large; an effect the other way counts as inactive or inconclusive.

Tests used:
[1] = biological target: Nuclear receptor subfamily 1 group I member 3 (Homo sapiens) (UniProt Q14994); assay: qHTS assay to identify small molecule antagonists of the constitutive androstane receptor (CAR) signaling pathway (AID 1224838);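 also: HepG2 cells stably expressing hCAR with CYP2B6 luciferase reporter stimulated by CITCO; nearly all actives have a fitted effect of over 40% in size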; also: potency is read from the fitted curve at half-maximal effect; as to activity, negative = inhibition: % is scaled to controls: 0 for no effect and ±100 for the full control effect
Procedure, shortened: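 Luminescence from a CYP2B6-2.2kb promoter reporter in hCAR-expressing HepG2 cells reflects CAR signaling. Cells received compounds at 15 concentrations and 50 nM CITCO (final), then incubated 24 h at 37 C/5% CO2.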

[2] = qHTS RealTime-Glo MT Cell Viability Assay in HepG2 cells - 40 hour (AID 1224870); also: nearly all actives have a fitted effect of over 50% in size; also: potency is read from the fitted curve at half-maximal effect; as to activity change, negative = cytotoxic: % is scaled to controls: 0 for no effect and ±100 for the full control effect
Procedure, shortened: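 HepG2 cells mixed with RealTime-Glo MT reagents (NanoLuc plus cell-permeant prosubstrate) were seeded at 600 cells/well, incubated 5 h at 37 C/5% CO2, then pinned with compounds in DMSO; nonlytic luminescence tracked viability during 40 h treatment.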

[3] = A CellTox Green Cytotoxicity Assay to monitor cytotoxicity in HEK293 cells - 40 hour (AID 1224871); also: nearly all actives have a fitted effect of over 45% in size; also: potency is read from the fitted curve at half-maximal effect
Procedure, shortened: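 Dead-cell fluorescence measured kinetically: asymmetric cyanine dye, HEK293, 600 cells/well, 5 h settle, 23 nL cpd/DMSO, 37 C, reads 0–40 h every 8 h.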

[4] = qHTS RealTime-Glo MT Cell Viability Assay in HEK293 cells - 40 hour (AID 1224874); details: RealTime-Glo luminescence; max response: hits give low values; also: nearly all actives have a fitted effect of over 50% in size; also: potency is read from the fitted curve at half-maximal effect
Procedure, shortened: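 600 HEK293 cells per well, dispensed already mixed with RealTime-Glo MT reagents. Compound dosing came 5 h later. The same wells were read for luminescence at 0, 8, 16, 24, 32 and 40 h of exposure at 37 C.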

[5] = A CellTox Green Cytotoxicity Assay to monitor cytotoxicity in HepG2 cells - 16 hour (AID 1224876); also: nearly all actives have a fitted effect of over 45% in size; also: potency is read from the fitted curve at half-maximal effect
Procedure, shortened: (§1)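 First, HepG2 cells (600/well) mixed with reagent were plated; second, after 5 h at 37 C they received compounds via pintool; third, fluorescence was measured at 0 h through 40 h at 8 h intervals.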

[6] = qHTS RealTime-Glo MT Cell Viability Assay in HepG2 cells - 32 hour (AID 1224877); also: nearly all actives have a fitted effect of over 55% in size; also: potency is read from the fitted curve at half-maximal effect
Procedure, shortened: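 HepG2 suspension premixed with RealTime-Glo reagents is plated at 600 cells per well and left 5 h at 37 C/5% CO2. Compounds in DMSO then go in, and bioluminescence reflecting viable cell number is recorded over 40 h.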

[7] = A CellTox Green Cytotoxicity Assay to monitor cytotoxicity in HepG2 cells - 8 hour (AID 1224890); also: nearly all actives have a fitted effect of over 45% in size; also: potency is read from the fitted curve at half-maximal effect
Procedure, shortened: as §1

[8] = qHTS assay to identify small molecule antagonists of the estrogen receptor alpha (ER-alpha) signaling pathway using the BG1 cell line in the presence of 0.1 nM 17-beta-estradiol - cell viability counter screen (AID 1259241); also: % is scaled to controls: 0 for no effect and ±100 for the full control effect; nearly all actives have a fitted effect of over 40% in size
Procedure, shortened: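 Cytotoxicity counter-screen: live-cell protease activity measured by fluorescence (30 min reagent step) in the same wells. Cells were VM7Luc4E2 with endogenous ER-alpha and ERE-driven luciferase, treated 22 hr at 37C alongside 0.1 nM 17beta-estradiol final.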

[9] = qHTS assay to identify small molecule antagonists of the androgen receptor (AR) signaling pathway using the MDA cell line in the presence of 0.5 nM R1881 - cell viability counter screen (AID 1259242); also: % is scaled to controls: 0 for no effect and ±100 for the full control effect; nearly all actives have a fitted effect of over 45% in size
Procedure, shortened: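 qHTS format. MDA-kb2 (MMTV-luc, AR/GR responsive) + cpd + 0.5 nM R1881 final, 16 hr 37C/0% CO2 → CellTiter-Fluor 30 min → fluorescence intensity.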

[10] = qHTS assay to identify small molecule HDAC inhibitors - cell viability counter screen (AID 1259365); also: series mostly up to about 92 µM; % is scaled to controls: 0 for no effect and ±100 for the full control effect; nearly all actives have a fitted effect of over 50% in size
Procedure, shortened: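 CellTiter-Glo luminescence (30 min, room temperature) reported viability after a 2 h compound exposure at 37 C. Cells: wild-type HCT-116, 1,500 per well, seeded the night before.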

[11] = qHTS assay to identify small molecule agonists of the sonic hedgehog signaling (Shh) pathway - cell viability counter screen (AID 1259366); also: nearly all actives have a fitted effect of over 50% in size; also: potency is read from the fitted curve at half-maximal effect
Procedure, shortened: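 Cytotoxicity counter screen: CellTiter-Fluor reagent added after 23 h compound exposure, then 1 h at 37C and fluorescence read. Cells were 3T3 Gli1-Luc, seeded 2,000 per well and dosed 4 h post-plating.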

[12] = qHTS assay to identify small molecule antagonists of the sonic hedgehog signaling (Shh) pathway (AID 1259369; calls by dose curve; also: nearly all actives have a fitted effect of over 45% in size; also: potency is read from the fitted curve at half-maximal effect)
Procedure, shortened: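 Stable Gli1-Luc reporter NIH/3T3 clone; quantitative HTS in stimulated mode with conditioned medium. Luminescence measured after 24hr compound treatment at 37 C.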

[13] = qHTS assay to identify small molecule agonists or antagonists of the thyroid stimulating hormone receptor (TSHR) signaling pathway - wild type cell line counter screen (AID 1259384; calls by dose curve; also: % is scaled to controls: 0 for no effect and ±100 for the full control effect)
Procedure, shortened: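 Wild-type HEK293 cells were plated 18 h at 37 C/5% CO2, pin-dosed with compound plus Ro20-1724 medium, held 30 min at room temperature, then given cAMP-d2 and anti-cAMP-cryptate; fluorescence was read after 1 h. Fifteen concentrations, triplicate.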

[14] = qHTS assay to identify small molecule agonists of the estrogen receptor alpha (ER-alpha) signaling pathway in the presence of an antagonist - cell viability counter screen (AID 1259386);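 also: cells exposed to compounds for 22 h at 37 °C before the viability read; nearly all actives have a fitted effect of over 30% in size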; also: potency is read from the fitted curve at half-maximal effect
Procedure, shortened: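 In this counter screen, compound effects on VM7Luc4E2 viability were tested in the presence of the antagonist ICI-182,780 at 10.0nM final. Compounds were dosed at 15 concentrations, exposure lasted 22hr, and the CellTiter-Fluor signal was read.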

[15] = qHTS assay to identify small molecule antagonists of the TGF-beta/Smad signaling pathway - cell viability counter screen (AID 1346824)
Procedure, shortened: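 SBE-bla HEK 293T cells were plated overnight at 37 C, then given compounds in DMSO plus TGF-beta1 (added as 0.25 ng/mL solution) for 5 hr. After the bla read, CellTiter-Glo was added to the same wells and luminescence read after 30 min at room temperature.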

[16] = qHTS assay to identify small molecule agonists of the TGF-beta/Smad signaling pathway (AID 1346859; active = well fitted activation curve with a large enough effect in the signal ratio in the repeat runs, not every such curve was filed as active; the % refers to the signal ratio; also: series mostly up to about 77 µM; % is scaled to controls: 0 for no effect and ±100 for the full control effect)
Procedure, shortened: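 Fluorescence (ex 405 nm; em 460 and 530 nm) was read 2 h after LiveBLAzer FRET substrate at RT. The preceding compound treatment of overnight-plated SBE-bla HEK293T cells lasted 5 h at 37 C.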

[17] = biological target: Cytochrome P450 1A2 (Homo sapiens) (UniProt P05177); assay: Cytochrome P450 Family 1 Subfamily A Member 2 (CYP1A2) small molecule antagonists: luciferase reporter qHTS assay (AID 1671199); also: nearly all actives have a fitted effect of over 50% in size; also: potency is read from the fitted curve at half-maximal effect
Procedure, shortened: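 Steps: enzyme-substrate mix dispensed; test compounds and furafylline control pinned in; 10 min room temperature; NADPH regeneration solution added, 1 h; reaction stopped with luciferin detection reagent; luminescence read after 20 min.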

[18] = biological target: Voltage-gated inwardly rectifying potassium channel KCNH2 (Homo sapiens) (UniProt Q12809); assay: Human Ether-a-go-go-Related Gene (hERG) channel small molecule antagonists: fluorescence cell-based qHTS assay (AID 1671200); also: nearly all actives have a fitted effect of over 50% in size; also: potency is read from the fitted curve at half-maximal effect
Procedure, shortened: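 Thallium flux as potassium surrogate: FluxOR II dye loaded 1 h at room temperature into hERG-expressing U2OS cells, then stimulus buffer added after 10 min. Kinetic 480 nm excitation/540 nm emission read, 2 min.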

[19] = qHTS assay to identify small molecule agonists of the estrogen related receptor signaling pathway with the pleiotropic PPARgamma coactivator (PGC) from Tox21 10K library (AID 1224842); also: % is scaled to controls: 0 for no effect and ±100 for the full control effect; nearly all actives have a fitted effect of over 15% in size
Procedure, shortened: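 PGC/ERR reporter cells (NTP line) were seeded 2,000 per well, rested 6 h at 37 C/5% CO2, then pin-dosed with compounds in DMSO for 18 h at 37 C; luciferase read by One-Glo luminescence after 30 min at room temperature.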

[20] = qHTS assay to identify small molecule agonists of the AP-1 signaling pathway - cell viability counter screen (AID 1159525; calls by dose curve; also: nearly all actives have a fitted effect of over 55% in size; also: potency is read from the fitted curve at half-maximal effect)
Procedure, shortened: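 Each titration point was normalised to DMSO and tetra n-octyl ammonium bromide controls. The read was Cell Titer Glo luminescence after 30 min at RT, following 5 h compound exposure of ME-180 AP-1-bla cells at 37 °C.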

Chain of Nuclear receptor subfamily 1 group I member 3 (Homo sapiens) (Q14994 whole entry, looked up): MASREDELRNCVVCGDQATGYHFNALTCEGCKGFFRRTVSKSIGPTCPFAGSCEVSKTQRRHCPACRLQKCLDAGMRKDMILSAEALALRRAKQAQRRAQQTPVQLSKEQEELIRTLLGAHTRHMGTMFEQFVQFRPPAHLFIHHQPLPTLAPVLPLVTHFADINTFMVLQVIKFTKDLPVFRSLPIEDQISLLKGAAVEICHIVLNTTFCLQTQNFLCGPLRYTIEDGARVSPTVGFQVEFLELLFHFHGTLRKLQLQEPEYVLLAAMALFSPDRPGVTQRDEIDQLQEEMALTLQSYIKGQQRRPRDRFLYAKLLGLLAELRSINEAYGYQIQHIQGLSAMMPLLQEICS
Chain of Voltage-gated inwardly rectifying potassium channel KCNH2 (Homo sapiens) (Q12809 whole entry, looked up): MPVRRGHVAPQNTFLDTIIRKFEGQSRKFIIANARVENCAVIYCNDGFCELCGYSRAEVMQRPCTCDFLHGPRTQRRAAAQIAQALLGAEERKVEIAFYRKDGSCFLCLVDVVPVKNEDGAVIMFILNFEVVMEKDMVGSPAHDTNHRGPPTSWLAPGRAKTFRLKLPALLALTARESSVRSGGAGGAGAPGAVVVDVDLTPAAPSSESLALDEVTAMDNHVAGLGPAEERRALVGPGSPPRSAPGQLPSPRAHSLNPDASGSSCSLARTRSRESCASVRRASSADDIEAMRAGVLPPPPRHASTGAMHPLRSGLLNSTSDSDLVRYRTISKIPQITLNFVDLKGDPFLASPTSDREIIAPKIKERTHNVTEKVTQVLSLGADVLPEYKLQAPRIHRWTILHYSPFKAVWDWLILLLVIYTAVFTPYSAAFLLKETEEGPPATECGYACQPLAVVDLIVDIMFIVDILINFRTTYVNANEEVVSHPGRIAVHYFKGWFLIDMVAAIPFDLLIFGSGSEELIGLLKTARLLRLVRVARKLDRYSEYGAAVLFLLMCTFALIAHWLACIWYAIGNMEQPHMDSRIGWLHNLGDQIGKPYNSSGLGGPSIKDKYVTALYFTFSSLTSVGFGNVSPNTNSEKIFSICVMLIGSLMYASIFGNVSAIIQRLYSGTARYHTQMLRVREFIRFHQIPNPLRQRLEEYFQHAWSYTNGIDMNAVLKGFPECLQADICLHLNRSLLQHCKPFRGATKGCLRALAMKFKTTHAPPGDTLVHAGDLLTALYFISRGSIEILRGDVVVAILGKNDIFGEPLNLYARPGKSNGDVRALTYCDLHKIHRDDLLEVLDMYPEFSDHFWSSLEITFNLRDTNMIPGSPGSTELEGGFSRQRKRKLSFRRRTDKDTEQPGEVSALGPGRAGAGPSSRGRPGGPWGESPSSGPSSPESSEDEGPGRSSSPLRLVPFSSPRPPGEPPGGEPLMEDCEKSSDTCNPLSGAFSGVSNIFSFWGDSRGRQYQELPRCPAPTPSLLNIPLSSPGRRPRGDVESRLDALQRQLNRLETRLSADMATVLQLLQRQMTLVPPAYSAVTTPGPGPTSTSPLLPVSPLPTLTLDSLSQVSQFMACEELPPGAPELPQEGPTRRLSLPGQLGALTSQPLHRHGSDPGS
Chain of Cytochrome P450 1A2 (Homo sapiens) (P05177 whole entry, looked up): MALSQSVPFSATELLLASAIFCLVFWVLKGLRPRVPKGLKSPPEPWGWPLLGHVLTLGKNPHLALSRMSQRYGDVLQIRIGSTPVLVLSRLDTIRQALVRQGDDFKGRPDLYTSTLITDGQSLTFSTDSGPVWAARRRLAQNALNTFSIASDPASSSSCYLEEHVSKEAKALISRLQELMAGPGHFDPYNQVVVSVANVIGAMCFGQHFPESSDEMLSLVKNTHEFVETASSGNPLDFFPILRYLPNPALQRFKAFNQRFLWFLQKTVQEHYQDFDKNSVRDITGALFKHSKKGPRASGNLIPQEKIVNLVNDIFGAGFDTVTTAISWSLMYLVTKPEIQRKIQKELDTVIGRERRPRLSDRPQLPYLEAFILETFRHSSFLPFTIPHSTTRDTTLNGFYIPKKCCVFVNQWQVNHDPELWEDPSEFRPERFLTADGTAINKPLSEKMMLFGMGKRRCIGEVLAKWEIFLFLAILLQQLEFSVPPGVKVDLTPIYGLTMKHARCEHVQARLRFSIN

Cc1ccc2nc3sc(=O)sc3nc2c1
inactive: activity, negative = inhibition [1] 67.8% [at 19 µM] | activity change, negative = cytotoxic [2] -11.2% [at 15.8 µM] | cytotoxicity increase [3] -10.2% [at 15.8 µM] | max response [4] 3.19% | cytotoxicity increase [5] -9.02% [at 15.8 µM] | activity change, negative = cytotoxic [6] -8.61% [at 15.8 µM] | cytotoxicity increase [7] -5.93% [at 15.8 µM] | activity change, negative = cytotoxicity [8] 1.06% [at 19 µM] | viability change, negative = cytotoxic [9] -14.8% [at 19 µM] | activity change, negative = cytotoxicity [10] 4.09% [at 19 µM] | viability change, negative = cytotoxic [11] -7.48% [at 19 µM] | activity change, negative = inhibition [12] -28.1% [at 19 µM] | cAMP activity change [13] 3.67% [at 18.9 µM] | activity change, negative = cytotoxicity [14] -6.53% [at 19 µM] | viability change, negative = cytotoxic [15] 2.33% [at 15.8 µM] | activation [16] -3.69% [at 15.8 µM] | activity change, negative = inhibition [18] 2.68% [at 15.8 µM]
active: Potency [17] 13.5 µM

Nc1ccc(Cl)cc1[N+](=O)[O-]
inactive: Potency [1] | Potency [19]

Nc1ccc([N+](=O)[O-])cc1
inactive: Potency [1] | Potency [2] | Potency [6] | outcome [10] | outcome [13] | Potency [15] | outcome [16]
active: Potency [20] 38.9 µM | Potency [3] 38.9 µM | Potency [4] 38.9 µM | Potency [7] 43.6 µM | Potency [11] 30.6 µM | Potency [12] 27.3 µM | Potency [14] 27.3 µM | Potency [17] 39.9 µM

O=[N+]([O-])c1c(Cl)c(Cl)cc(Cl)c1Cl
active: Potency [3] 49 µM | Potency [17] 4.8 µM
inactive: Potency [20] | Potency [19] | Potency [2] | max response [4] 0.554% | Potency [6] | Potency [7] | Potency [8] | Potency [9] | outcome [10] | Potency [11] | Potency [12] | outcome [13] | Potency [14] | Potency [15] | Potency [18]

CCN(CC)C(=O)Cl
inactive: Potency [20] | Potency [1] | Potency [19] | Potency [2] | Potency [3] | max response [4] 13.5% | Potency [5] | Potency [6] | Potency [7] | Potency [8] | Potency [9] | outcome [10] | Potency [11] | Potency [12] | outcome [13] | Potency [14] | Potency [15] | outcome [16] | Potency [17] | Potency [18]

ClC(Cl)=C(c1ccc(Cl)cc1)c1ccccc1Cl
inactive: Potency [20] | Potency [1] | Potency [2] | Potency [5] | Potency [6] | Potency [7] | Potency [8] | Potency [9] | outcome [10] | Potency [11] | Potency [12] | outcome [13] | Potency [14] | Potency [15] | Potency [17]
active: Potency [18] 21.9 µM

Cc1ccc(N(SC(F)(Cl)Cl)S(=O)(=O)N(C)C)cc1
active: Potency [20] 30.9 µM | Potency [1] 27.3 µM | Potency [2] 9.77 µM | Potency [3] 4.9 µM | Potency [4] 5.49 µM | Potency [5] 17.4 µM | Potency [6] 9.77 µM | Potency [11] 4.86 µM | Potency [12] 2.73 µM | Potency [17] 22.4 µM | Potency [18] 21.9 µM
inactive: Potency [19] | Potency [7] | Potency [8] | outcome [13] | Potency [14] | Potency [15] | outcome [16]

Brc1cc(Br)cc(Br)c1
inactive: Potency [1]

Cc1cc(C)c(C(=O)P(=O)(c2ccccc2)c2ccccc2)c(C)c1
inactive: Potency [1] | Potency [19] | Potency [2] | Potency [6] | Potency [7] | Potency [8] | Potency [9] | outcome [10] | outcome [13] | Potency [15] | outcome [16] | Potency [17]
active: Potency [20] 38.9 µM | Potency [4] 38.9 µM | Potency [11] 61.1 µM | Potency [12] 4.33 µM | Potency [18] 19.5 µM

O=[N+]([O-])c1cc(C(F)(F)F)ccc1Cl
inactive: Potency [19]

OCC(c1ccc(Cl)cc1)c1ccc(Cl)cc1
active: Potency [20] 49 µM | Potency [3] 43.6 µM | Potency [4] 38.9 µM | Potency [5] 43.6 µM | Potency [7] 49 µM | Potency [12] 24.3 µM | Potency [17] 35.6 µM | Potency [18] 43.6 µM
inactive: Potency [8] | Potency [9] | outcome [10] | outcome [13] | Potency [14] | Potency [15] | outcome [16]

ClC1=C(Cl)[C@]2(Cl)[C@@H]3[C@@H](Cl)[C@H]4O[C@H]4[C@@H]3C1(Cl)C2(Cl)Cl
active: Potency [20] 49 µM | Potency [3] 54.9 µM | Potency [12] 48.6 µM | Potency [18] 54.9 µM
inactive: Potency [1] | Potency [19] | Potency [8] | Potency [9] | outcome [10] | Potency [11] | Potency [14] | Potency [15] | outcome [16] | Potency [17]

Cc1nnc2n1-c1sc(CCc3ccc(CC(C)C)cc3)cc1C(c1ccccc1Cl)=NC2C (configuration not stated)
active: Potency [20] 26.8 µM | Potency [3] 23.9 µM | Potency [4] 9.52 µM | Potency [12] 21.1 µM | Potency [18] 15.1 µM
inactive: Potency [1] | Potency [19] | Potency [5] | Potency [7] | Potency [8] | outcome [10] | outcome [13] | Potency [17]

O=C(c1ccccc1)C(Cl)Cl
active: Potency [3] 34.7 µM | Potency [4] 38.9 µM | Potency [11] 68.6 µM | Potency [12] 30.6 µM | Potency [17] 31.7 µM
inactive: Potency [20] | Potency [19] | Potency [2] | Potency [5] | Potency [6] | Potency [7] | Potency [8] | Potency [9] | Potency [14] | Potency [15]
